# Source: PubChem (National Center for Advancing Translational Sciences (NCATS))
# Rows were chosen to be rich in hits. Some 3.3% of all compounds tested hit in one or more screens of this group.
# TbPYK inhibitor: inhibitors of Trypanosoma brucei pyruvate kinase | Q57TT1 | TbPYK enzyme, Kinase-Glo Plus ATP luminescence, 45 min | Potency, µM (series often up to 76.8 µM), for inactives: top-dose activity, negative = inhibition, actives largely listed as inhibitors | hit rate 0.12% among 410,000; note: nearly all actives have a fitted effect of over 50% in size
#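 ADP (130 uM final) triggers the TbPYK reaction after compound addition; incubation is 45 min at room temperature. Kinase-Glo Plus is then added and luminescence imaged. Normalized data are fitted to concentration-effect curves.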
# LmPK inhibitor: inhibitors of Leishmania mexicana pyruvate kinase. AID 1721. hit rate 0.37% among 290,000. Potency, µM (titrated, usually from 57.5 µM), for inactives: top-dose activity change, negative = inhibition, most hits filed as inhibitors. Q27686. purified LmPK, Kinase-Glo ATP luminescence, 1 h
# Target sequence (Q27686 whole entry, looked up): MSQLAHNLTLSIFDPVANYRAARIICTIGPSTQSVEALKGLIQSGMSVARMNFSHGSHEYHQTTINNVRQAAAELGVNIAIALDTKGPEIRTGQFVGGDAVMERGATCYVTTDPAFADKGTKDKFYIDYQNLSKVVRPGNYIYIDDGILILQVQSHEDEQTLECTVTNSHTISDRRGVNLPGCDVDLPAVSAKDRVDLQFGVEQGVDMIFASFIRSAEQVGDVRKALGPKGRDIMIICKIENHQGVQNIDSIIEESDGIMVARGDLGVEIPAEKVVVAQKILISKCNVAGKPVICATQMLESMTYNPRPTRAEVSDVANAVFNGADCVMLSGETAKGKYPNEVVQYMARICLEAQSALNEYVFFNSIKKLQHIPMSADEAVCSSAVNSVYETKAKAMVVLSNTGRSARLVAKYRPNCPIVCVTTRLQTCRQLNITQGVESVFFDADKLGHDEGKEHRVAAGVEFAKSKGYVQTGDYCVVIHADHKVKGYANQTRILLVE
#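 Pyruvate kinase activity monitored as ATP production (luciferase luminescence). Conditions: 0.1 nM enzyme, 0.5 mM PEP, 0.1 mM ADP, 1 h, RT; normalized against uninhibited and no-enzyme wells.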
# FBPA Giardia inh: blocks Giardia fructose-bisphosphate aldolase activity; A8B2U2; purified Giardia FBPA; Potency, µM (highest dose often 59.6 µM), for the others: at the top dose activity, negative = inhibition, hits mostly inhibitors; hit rate 0.71% among 290,000; AID 2451; note: nearly all actives have a fitted effect of over 55% in size
#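 40 nM FBPA preincubated 10 min at RT with compound (up to 57.5 uM final), then substrate plus GAPDH/TPI/NAD/arsenate coupling and diaphorase/resazurin added. Fluorescence read after 20 min at RT, 525/598 nm.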
# Sm TGR block: S. mansoni TGR enzyme inhibition; Q962Y6; Potency, µM (doses to about 114 µM), for the others: top-dose activity change, negative = inhibition, actives largely listed as inhibitors; purified TGR, DTNB reduction, TNB absorbance 405 nm; hit rate 3% among 360,000; note: nearly all actives have a fitted effect of over 60% in size
#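 Kinetic colorimetric format: TGR-catalysed, NADPH-driven DTNB reduction monitored via TNB absorbance. Enzyme dispensed at 20 nM; compound exposure 15 min at room temperature before reaction start.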
# RE007 growth inh: less growth of the S. pombe RE007 Vpr strain; S. pombe RE007 Vpr strain, BacTiter-Glo ATP luminescence, 24 h; Potency, µM (doses to about 92.2 µM), inactives show at the top dose activity change, negative = less growth, usual class: inhibitors; hit rate 0.21% among 360,000; active = well fitted falling curve with a large enough effect; inconclusive = small, poorly fitted or top-dose-only effect; inactive = no such curve, though single readings can be large or run the other way; note: nearly all actives have a fitted effect of over 50% in size
#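 Fission yeast strain RE007, carrying one chromosomally integrated HIV-1 vpr copy, was seeded at OD 0.01 in PMG+AL medium with 23 nL pinned compound. After 24 h at 30 °C and 99% humidity, viability was read by BacTiter-Glo luminescence.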
# * hit, by the source's call; ? = inconclusive; . = no result shown; [ ] = another dose, or the depositor's remark. Unless noted, calls come from the whole dose curve; as a rule, active = well fitted curve in the direction sought with a large enough effect; inconclusive = small, poorly fitted or top-dose-only effect, or another doubt; inactive = no such curve, though single readings can be large; an effect the other way counts as inactive or inconclusive. % is set by controls: 0 for no effect and ±100 for the full control effect; potency is the fitted concentration of half-maximal effect.
SMILES,TbPYK inhibitor,LmPK inhibitor,FBPA Giardia inh,Sm TGR block,RE007 growth inh
Nc1nnc(SC2CC(=O)N(c3ccccc3)C2=O)s1 (stereo unspecified),-10%,14%,-7%,2.5µM*,28µM*
Cc1ccccc1OCC(=O)Nc1sc2c(c1C#N)CCC2,-2%,4%,0%,3%,0%
O=C(CCl)Nc1ccc(S(=O)(=O)NC2=NCCCCC2)cc1,-16%,.,.,.,-10%
CN(C)S(=O)(=O)c1ccc(C(=O)OCC(=O)NCc2ccco2)cc1,3%,3%,2%,35µM*,-6%
CC(=O)c1ccc(N2CCN(C(=O)C3CCN(S(=O)(=O)c4c(C)noc4/C=C/c4ccc(C)cc4)CC3)CC2)cc1,-13%,.,.,3%,.
CC(=O)Nc1ccc(C(=O)/C=C/c2ccco2)cc1,-17%,1%,-21%,8.9µM*,-28%
O=C(NC(=S)Nc1ccc(N2CCOCC2)cc1)c1cccs1,0%,6%,-11%,8.9µM*,-2%
CCOC(=O)c1cc(-c2ccccc2)sc1NC(=O)CN1C(=O)NC(CC)(c2ccccc2)C1=O (stereo unspecified),.,1%,5%,-20%,15%[3.69 µM]
CCC(=O)N1c2ccc(S(=O)(=O)CCC(=O)N3CCN(c4ccc(F)cc4)CC3)cc2CC1C (stereo unspecified),0%,.,.,5.6µM*,.
CN(C)c1ccc(-c2ccccc2)nn1,-18%,25µM*,0%,4%,-11%
CN1/C(=C\C(=S)NC(=O)c2ccc([N+](=O)[O-])cc2)C(C)(C)c2ccccc21,2%,5%,0%,-19%,7%
O=C(Nc1ccc(Br)cc1Cl)c1cnccn1,-8%,-1%,2%,2%,4%
CCOc1ccc(C(C)=O)cc1CSc1nnc(-c2cccs2)n1CC1CCCO1 (stereo unspecified),0%,2%,5%,20µM*,5%
COc1ccccc1NC(=O)C(C)OC(=O)c1nc2nc(C)cc(C)n2n1 (stereo unspecified),-7%,.,.,-1%,0%
CCCC1Nc2ccc(C(=O)O)cc2C2C=CCC12 (stereo unspecified),-22%,2%,-10%,40µM*,3%
CC(=O)c1cccc(N2C(=NC(=O)C3CC3)SC3CS(=O)(=O)CC32)c1 (stereo unspecified),-2%,3%,-14%,1%,11%
O=[N+]([O-])c1ccc(Sc2cc[n+]([O-])c3ccccc23)c([N+](=O)[O-])c1,-3%,1%,-2%,7.9µM*,4%
CC(=O)Nc1ccc(C(=O)OCC(=O)N(c2ccccc2)C2CCS(=O)(=O)C2)cc1 (stereo unspecified),8%,.,.,-7%,-11%
CS(=O)(=O)c1ncc(Cl)c(C(=O)N(Cc2ccc(Cl)cc2)Cc2ccco2)n1,-10%,.,.,1.8µM*,.
COc1ccc(C2Nc3cccc4cccc(c34)N2)cc1Br,-15%,-4%,-20%,25µM*,-1%
CCn1c2ccccc2c2cc(NC(=O)c3ccc(Br)o3)ccc21,-15%,-25%,-28%,11µM*,-26%
Cc1ccc(Cc2cnc(N3C(=N)SC(C)C3=O)s2)cc1 (stereo unspecified),2%,15%,?,-3%,-15%
C[C@H](CO)N1C[C@H](C)[C@@H](CN(C)C(=O)Nc2ccccc2)Oc2c(NS(=O)(=O)c3cccs3)cccc2C1=O,1%,.,.,.,18%
Cc1ccccc1N1C(=O)NC(=O)/C(=C\c2cc(Br)c(N3CCOCC3)o2)C1=O,-4%,-14%,-2%,?,4%
CCCCc1ccc(N2C(=O)[C@@H]3C(CC(N)=O)NC4(C(=O)Nc5ccc(F)cc54)[C@@H]3C2=O)cc1 (stereo partly specified),-4%,3%,0%,0%,-20%
SMILES,TbPYK inhibitor,LmPK inhibitor,FBPA Giardia inh,Sm TGR block,RE007 growth inh
Cc1nc(-c2ccc(Cl)cc2)sc1CCNC(=O)Cc1ccc(F)cc1,-2%,.,.,-9%,.
Cc1ccc(NC(=O)CCC(=O)NNS(=O)(=O)c2ccccc2)c(C)c1,?,0%,0%,-23%,0%
O=C(NC(=S)Nc1ccccc1Cl)c1ccco1,-7%,0%,-29%,13µM*,-16%
O=C1CC(N(O)C2CC(=O)N(Cc3ccccc3)C2=O)C(=O)N1Cc1ccccc1 (stereo unspecified),-21%,4%,-4%,?,45µM*
CCOC(=O)C1CCCN(c2nc3c(C)cccn3c(=O)c2/C=C(\C#N)C(=O)NCc2ccco2)C1 (stereo unspecified),-4%,4%,1%,-28%,5%
Cc1ccc(S(=O)(=O)N/N=C/c2cc(Br)c(C)o2)cc1,2%,-2%,-4%,0.1µM*,-24%
CC(=O)N1CCc2cc(Br)cc(S(=O)(=O)NCCCN3CCCC(C)C3)c21 (stereo unspecified),-4%,1%,-3%,20%,0%
CC(C)N(CCC(=O)c1ccc2ccccc2c1)Cc1ccccc1,0%,.,12%,0.13µM*,4µM*
